From the supplement of paper PMC10849652
Targets with a hit are over-represented here; the source holds about 7,900 in all. About 0.6% of all pairs of compound and target were hits. A number with no mark means an inactive call.

Columns and labels:
Test in all cases: log2 fold change, soluble protein after heating vs DMSO (PISA); higher = thermal stabilisation; K562 cells, 10 uM, 30 min; active = over 0.2 and 3.5 SD of the protein, either way, in both replicates (recomputed)
erlotinib = compound: C#Cc1cccc(Nc2ncnc3cc(OCCOC)c(OCCOC)cc23)c1 [erlotinib]
How it was run: (§1)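 Quantification of soluble protein used TMTpro 16plex LC-MS/MS, with channel sums equalised. Samples were the supernatant after 21,000xg for 90 min of pooled aliquots from K562 cells (2×10^6 cells/mL) treated with 10 μM compound for 30 min, heated for 3 min over 48°C-58°C, and extracted in PBS with 0.5% NP-40 at 4°C. Values, from duplicates, describe thermal stability against control samples on a log2 fold-change scale.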

[1] = compound: C/C(=N\NC(=O)C1=CC(=CC=C1)S(=O)(=O)N2CCOCC2)/C3=C(C=CC(=C3)Cl)O
How it was run: as §1

[2] = compound: C1=CC(=C(C=C1Cl)C2=NC3=NC=CN=C3C(=N2)NC4=CC=NC=C4)F
How it was run: as §1

[3] = compound: C1=CC(=CC=C1C2=NC3=C(N2)C=C(C=C3)C(=O)N)OC4=CC=C(C=C4)Cl
How it was run: as §1

[4] = compound: C1=CC2=C(C=CC(=C2)/C=C\3/C(=O)NC(=NCC4=CC=CS4)S3)N=C1
How it was run: as §1

[5] = compound: C1=CC2=NC=CN=C2C=C1/C=C/3\C(=O)NC(=O)S3
How it was run: as §1

[6] = compound: C1=CC=C(C=C1)C2=NC(=C(N2)C3=CC=NC=C3)C4=CC(=C(C=C4)Cl)O
How it was run: as §1

[7] = compound: C1=CC=C2C(=C1)C3=NNC4=CC=CC(=C43)C2=O
How it was run: as §1

[8] = compound: C1CCN(C1)C(=O)NC2=CC=CC(=C2)NC3=NC=C(C(=N3)NCCC4=CN=CN4)Br
How it was run: as §1

[9] = compound: C1CN(CCC1(CC2=CC=C(C=C2)Cl)N)C3=NC=NC4=C3C=CN4
How it was run: as §1

IRAK-1-4 Inhibitor I = compound: C1COCCN1CCN2C3=CC=CC=C3N=C2NC(=O)C4=CC(=CC=C4)[N+](=O)[O-] [IRAK-1-4 Inhibitor I]
How it was run: as §1

ibrutinib = compound: C=CC(=O)N1CCC[C@@H](n2nc(-c3ccc(Oc4ccccc4)cc3)c3c(N)ncnc32)C1 [ibrutinib]
How it was run: as §1

[10] = compound: CC(=O)c1cnc2ccc(-c3cc(Cl)c(O)c(Cl)c3)nc2c1N[C@H]1CC[C@H](CN(C)C)CC1
How it was run: as §1

ralimetinib = compound: CC(C)(C)Cn1c(N)nc2ccc(-c3[nH]c(C(C)(C)C)nc3-c3ccc(F)cc3)nc21 [ralimetinib]
How it was run: as §1

[11] = compound: CC(C)(O)CC(=O)NCCn1ccc2ncnc(Nc3ccc(Oc4cccc(C(F)(F)F)c4)c(Cl)c3)c21
How it was run: as §1

[12] = compound: CC(C)C1=C2N=C(C=C(N2N=C1)NCC3=CC=CC=C3)NCCCCCCN
How it was run: as §1

[13] = compound: CC(C)C[C@@H](C=O)NC(=O)[C@H](CC(C)C)NC(=O)[C@H](CC(C)C)NC(=O)OCc1ccccc1
How it was run: as §1

pinometostat = compound: CC(C)N(C[C@H]1O[C@@H](n2cnc3c(N)ncnc32)[C@H](O)[C@@H]1O)[C@H]1C[C@@H](CCc2nc3cc(C(C)(C)C)ccc3[nH]2)C1 [pinometostat]
How it was run: as §1

[14] = compound: CC1=C(C(CC(=O)N1)C2=CC=C(C=C2)C(F)(F)F)C(=O)NC3=C(C=C4C(=C3)C=NN4)F
How it was run: as §1

[15] = compound: CC1=C(C2=C(C=C1)C(=O)C3=CC=CC=C3N2CCCN)C
How it was run: as §1

Chain of UniProt Q13011 (Q13011 whole entry, looked up): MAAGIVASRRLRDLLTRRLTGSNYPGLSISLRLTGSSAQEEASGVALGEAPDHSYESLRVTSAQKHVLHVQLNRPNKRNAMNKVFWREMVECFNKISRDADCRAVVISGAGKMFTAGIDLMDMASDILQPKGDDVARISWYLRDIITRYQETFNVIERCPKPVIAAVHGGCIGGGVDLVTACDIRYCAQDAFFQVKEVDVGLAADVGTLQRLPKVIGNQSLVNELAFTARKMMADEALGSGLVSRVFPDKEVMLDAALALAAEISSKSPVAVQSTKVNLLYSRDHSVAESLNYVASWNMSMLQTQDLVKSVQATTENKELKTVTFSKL
Chain of UniProt Q15392 (Q15392 whole entry, looked up): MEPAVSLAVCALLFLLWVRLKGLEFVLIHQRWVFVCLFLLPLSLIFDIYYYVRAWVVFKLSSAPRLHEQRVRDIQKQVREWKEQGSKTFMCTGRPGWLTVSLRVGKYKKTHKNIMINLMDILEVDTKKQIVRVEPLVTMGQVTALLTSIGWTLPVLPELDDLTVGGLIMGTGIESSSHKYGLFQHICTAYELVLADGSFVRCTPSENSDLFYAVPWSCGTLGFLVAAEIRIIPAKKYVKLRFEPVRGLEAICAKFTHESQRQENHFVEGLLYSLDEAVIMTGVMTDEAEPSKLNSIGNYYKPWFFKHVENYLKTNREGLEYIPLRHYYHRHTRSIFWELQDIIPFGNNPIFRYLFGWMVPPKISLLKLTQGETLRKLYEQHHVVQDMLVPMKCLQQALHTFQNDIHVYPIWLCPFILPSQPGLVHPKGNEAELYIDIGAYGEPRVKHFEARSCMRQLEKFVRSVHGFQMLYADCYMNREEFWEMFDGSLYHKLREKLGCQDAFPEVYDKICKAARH
Chain of UniProt Q9UPT5 (Q9UPT5 whole entry, looked up): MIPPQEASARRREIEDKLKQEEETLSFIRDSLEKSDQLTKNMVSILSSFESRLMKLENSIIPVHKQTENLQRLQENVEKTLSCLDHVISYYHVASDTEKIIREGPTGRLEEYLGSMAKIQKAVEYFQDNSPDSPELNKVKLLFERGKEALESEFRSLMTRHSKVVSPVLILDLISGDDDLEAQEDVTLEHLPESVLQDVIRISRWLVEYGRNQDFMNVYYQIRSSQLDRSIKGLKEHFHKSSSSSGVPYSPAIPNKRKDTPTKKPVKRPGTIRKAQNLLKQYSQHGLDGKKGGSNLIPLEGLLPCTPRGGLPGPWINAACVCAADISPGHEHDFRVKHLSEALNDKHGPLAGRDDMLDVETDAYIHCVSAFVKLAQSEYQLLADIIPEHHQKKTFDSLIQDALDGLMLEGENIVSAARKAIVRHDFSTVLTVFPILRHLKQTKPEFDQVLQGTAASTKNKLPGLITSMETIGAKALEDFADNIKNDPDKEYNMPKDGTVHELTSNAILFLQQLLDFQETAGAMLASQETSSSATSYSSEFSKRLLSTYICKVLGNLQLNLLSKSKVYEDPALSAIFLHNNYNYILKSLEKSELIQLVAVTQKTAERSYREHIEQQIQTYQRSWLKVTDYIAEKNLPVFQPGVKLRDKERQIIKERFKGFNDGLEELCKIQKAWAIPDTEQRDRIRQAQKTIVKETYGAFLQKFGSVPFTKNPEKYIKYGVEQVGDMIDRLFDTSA
Chain of UniProt O75071 (O75071 whole entry, looked up): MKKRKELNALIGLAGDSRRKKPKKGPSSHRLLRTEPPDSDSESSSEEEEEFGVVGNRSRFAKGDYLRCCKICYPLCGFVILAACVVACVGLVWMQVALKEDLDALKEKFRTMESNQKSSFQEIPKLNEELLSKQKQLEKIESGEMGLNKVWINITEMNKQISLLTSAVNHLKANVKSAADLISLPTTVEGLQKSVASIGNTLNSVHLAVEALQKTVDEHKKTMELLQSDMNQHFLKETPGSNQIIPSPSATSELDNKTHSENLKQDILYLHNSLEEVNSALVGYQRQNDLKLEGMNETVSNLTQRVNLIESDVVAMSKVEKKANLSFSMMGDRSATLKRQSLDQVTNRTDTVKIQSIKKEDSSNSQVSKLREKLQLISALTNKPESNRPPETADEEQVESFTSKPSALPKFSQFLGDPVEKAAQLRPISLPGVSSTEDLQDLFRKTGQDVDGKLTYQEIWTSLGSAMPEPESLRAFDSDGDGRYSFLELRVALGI
Chain of UniProt O43237 (O43237 whole entry, looked up): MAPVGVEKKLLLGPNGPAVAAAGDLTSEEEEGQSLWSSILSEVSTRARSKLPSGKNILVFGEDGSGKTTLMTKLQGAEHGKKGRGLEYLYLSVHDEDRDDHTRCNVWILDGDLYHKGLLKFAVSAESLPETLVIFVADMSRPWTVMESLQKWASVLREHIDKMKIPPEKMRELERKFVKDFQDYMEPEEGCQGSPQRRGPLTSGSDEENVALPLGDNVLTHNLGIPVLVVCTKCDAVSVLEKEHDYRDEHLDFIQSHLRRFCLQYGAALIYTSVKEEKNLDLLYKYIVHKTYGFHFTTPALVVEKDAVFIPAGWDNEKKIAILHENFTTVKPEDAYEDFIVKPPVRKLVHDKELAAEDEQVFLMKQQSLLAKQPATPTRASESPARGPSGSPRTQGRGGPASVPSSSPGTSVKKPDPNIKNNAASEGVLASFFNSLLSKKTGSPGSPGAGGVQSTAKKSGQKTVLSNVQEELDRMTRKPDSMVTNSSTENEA
Chain of UniProt Q9H773 (Q9H773 whole entry, looked up): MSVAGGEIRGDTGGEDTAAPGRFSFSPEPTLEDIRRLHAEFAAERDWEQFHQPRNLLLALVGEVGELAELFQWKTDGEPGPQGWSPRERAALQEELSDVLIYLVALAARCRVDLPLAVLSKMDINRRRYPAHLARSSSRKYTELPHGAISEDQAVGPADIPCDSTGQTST
Chain of UniProt Q6UX04 (Q6UX04 whole entry, looked up): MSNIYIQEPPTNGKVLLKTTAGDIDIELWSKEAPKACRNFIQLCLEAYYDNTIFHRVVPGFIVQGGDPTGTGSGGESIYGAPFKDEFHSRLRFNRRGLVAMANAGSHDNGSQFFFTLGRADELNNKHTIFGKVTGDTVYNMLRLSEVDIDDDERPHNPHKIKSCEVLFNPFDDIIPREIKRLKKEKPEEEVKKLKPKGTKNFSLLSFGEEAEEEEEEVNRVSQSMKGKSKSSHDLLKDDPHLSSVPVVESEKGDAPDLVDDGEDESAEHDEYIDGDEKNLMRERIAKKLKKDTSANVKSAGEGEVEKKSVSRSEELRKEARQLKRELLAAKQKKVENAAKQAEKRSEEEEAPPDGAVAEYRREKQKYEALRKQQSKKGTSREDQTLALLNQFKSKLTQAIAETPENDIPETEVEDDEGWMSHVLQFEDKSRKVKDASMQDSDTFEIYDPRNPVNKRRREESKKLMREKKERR
Chain of UniProt Q6IAN0 (Q6IAN0 whole entry, looked up): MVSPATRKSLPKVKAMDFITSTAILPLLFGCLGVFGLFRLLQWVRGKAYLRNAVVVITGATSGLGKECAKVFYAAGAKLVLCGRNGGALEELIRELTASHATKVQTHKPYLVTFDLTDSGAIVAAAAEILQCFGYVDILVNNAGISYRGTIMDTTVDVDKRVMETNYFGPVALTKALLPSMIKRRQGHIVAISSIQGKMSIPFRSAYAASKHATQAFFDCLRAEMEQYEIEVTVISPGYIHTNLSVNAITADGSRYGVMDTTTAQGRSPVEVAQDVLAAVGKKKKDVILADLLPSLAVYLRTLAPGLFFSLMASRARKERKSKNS

Target | log2 fold change (erlotinib) | log2 fold change [1] | log2 fold change [2] | log2 fold change [3] | log2 fold change [4] | log2 fold change [5] | log2 fold change [6] | log2 fold change [7] | log2 fold change [8] | log2 fold change [9] | log2 fold change (IRAK-1-4 Inhibitor I) | log2 fold change (ibrutinib) | log2 fold change [10] | log2 fold change (ralimetinib) | log2 fold change [11] | log2 fold change [12] | log2 fold change [13] | log2 fold change (pinometostat) | log2 fold change [14] | log2 fold change [15]
DCTPP1 (UniProt Q9H773) | 0.01 | -0.07 | 0.14 | -0.039 | -0.073 | 0.035 | 0.194 | 0.012 | -0.021 | -0.054 | 0.017 | 0.011 | 0.03 | 0.062 | -0.039 | 0.075 | -0.105 | -0.067 | 0.061 | 0.165
EFCAB14 (UniProt O75071) | 0.051 | -0.053 | 0.013 | 0.024 | -0.049 | 0.033 | 0.159 | -0.119 | 0.044 | -0.032 | -0.016 | 0.043 | -0.196 | 0.135 | -0.009 | -0.127 | -0.063 | -0.061 | -0.035 | 0.006
DHRS7B (UniProt Q6IAN0) | -0.039 | 0.07 | 0.011 | 0.009 | 0.027 | 0.012 | 0.144 | 0.034 | -0.037 | 0.058 | 0.027 | -0.017 | -0.063 | 0.23 | 0.055 | 0.115 | -0.113 | -0.055 | -0.049 | -0.003
CWC27 (UniProt Q6UX04) | 0.084 | -0.023 | 0.055 | -0.049 | 0.021 | 0.02 | 0.041 | -0.102 | -0.086 | -0.053 | -0.045 | -0.111 | -0.133 | 0.048 | -0.08 | 0.018 | -0.007 | -0.023 | -0.045 | 0.199
DHCR24 (UniProt Q15392) | 0.393 | 0.068 | -0.151 | 0.092 | 0.081 | -0.024 | 0.03 | -0.009 | -0.066 | -0.074 | -0.036 | 0.02 | 0.157 | 0.04 | 0.041 | 1.14 (active) | 0.022 | 0.05 | -0.104 | 0.212
DYNC1LI2 (UniProt O43237) | 0.035 | -0.147 | -0.257 | -0.012 | -0.04 | -0.073 | -0.061 | 0.049 | 0.035 | -0.052 | 0.089 | 0.083 | 0.099 | 0.124 | 0.03 | -0.067 | 0.07 | 0.146 | 0.007 | 0.094
EXOC7 (UniProt Q9UPT5) | 0.032 | 0.074 | 0.001 | -0.042 | 0.048 | 0.016 | 0.011 | -0.016 | -0.023 | -0.014 | -0.047 | -0.029 | 0.002 | 0.049 | -0.109 | -0.276 | 0.044 | 0.043 | 0.041 | 0.045
ECH1 (UniProt Q13011) | -0.027 | 0.053 | 0.243 | 0 | 0.126 | -0.018 | 0.541 (active) | 0.361 (active) | -0.028 | -0.064 | 0.056 | -0.003 | -0.058 | 0.087 | -0.112 | -0.164 | -0.033 | 0.003 | 0.086 | 0.076
